Most compounds without a hit are left out; they make up all but 12% or so of the library.
CHOP inhibitor – blocks CHOP induction under ER stress. CHO-K1 CHOP-promoter luciferase, tunicamycin-induced, 15-18 h. inhibition, % at 10 µM. 220,000 tested, 3.8% active. AID 2732;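 active means compounds that reduced the stress-induced luciferase reporter signal by more than about 70% of percent inhibition, limit read from the data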;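 further: 0% = tunicamycin plus vehicle and 100% = wells without tunicamycin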
WT yeast gro inh – growth inhibition of WT yeast, mitochondrial fusion screen. mitochondrial fusion phenotypic screen, WT strain. inhibition, % at 10 µM. 190,000 tested, 2.1% active. AID 1362; in the data active means inhibition above about 58%; tested in S. cerevisiae
Arbovirus inh – arbovirus infection inhibition. inhibition, % at 10 µM. AID 1251. 200,000 tested, 0.37% active. arbovirus infection cell-based antiviral screen; in the data active means inhibition above about 30%
L major viab – inhibitors of Leishmania major promastigote growth; Leishmania major promastigotes, resazurin fluorescence viability; inhibition, % at 10 µM; 200,000 tested, 9% active; AID 1063; in the data active means inhibition above about 50%;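 further: promastigotes grown with compound for 44 hours at 28 °C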
Starred values were filed as active, the others as inactive; x = no result shown.

SMILES | CHOP inhibitor | WT yeast gro inh | Arbovirus inh | L major viab
COc1ccccc1CN(C(=O)CCl)C(C(=O)NC1CCCCC1)c1ccncc1 (stereo not given) | 48.7 | -0.2 | 23.0 | 61.1*
CC(=O)Nc1ccc(-c2cc(NC(C)=O)n(-c3ccccc3)n2)cc1 | -9.6 | 9.5 | -2.1 | -1.5
CCn1ncc(Br)c1C(=O)Nc1ccc(F)cc1F | 26.7 | 0.5 | 2.9 | -3.0
FC(F)(F)c1cccc(Oc2ccc3c(C(F)(F)F)cc(C(F)(F)F)nc3n2)c1 | 26.1 | 12.8 | 50.6* | -1.0
O=C(CSCC(=O)N1CCN(c2ccccc2)CC1)Nc1nc(-c2ccc(Cl)s2)cs1 | 68.6 | 22.3 | 3.0 | 11.6
O=c1ccc2c(OCCCCc3ccccc3)c3ccoc3cc2o1 | -12.5 | x | x | x
Cc1cc(-c2ccccc2)nc2[nH]n(-c3ccccc3)c(=O)c12 | 5.3 | 42.8 | -5.5 | -5.0
Clc1ncnc2scc(-c3ccc(Br)cc3)c12 | 49.6 | 25.5 | 1.7 | 93.5*
CCOC(=O)c1c(NC(=O)CN2CCCCC2)sc2c1CCN(C(=O)OCC)C2 | 81.4* | 43.3 | -14.7 | 36.5
CCCOc1ccc(-c2nnn(CC(=O)c3ccc4c(c3)OCCO4)n2)cc1 | 18.9 | 0.4 | -29.0 | 0.4
COC(=O)c1ccc(OCC(O)CN(CC(C)C)CC(C)C)cc1 (stereo not given) | 87.0* | -0.6 | 9.9 | 6.4
O=C(Nc1cc(N2CCOCC2)ncn1)NC1(C(F)(F)F)Oc2ccccc2O1 | 63.0 | -11.7 | -0.7 | -2.5
CCOC(=O)C1CCN(C(=O)c2cccc(NS(=O)(=O)c3ccc(F)c(F)c3)c2)CC1 | -3.7 | -4.1 | 2.1 | -5.0
C/C(=C\c1ccccc1)C(=O)NCCCn1ccnc1 | 19.6 | -1.9 | 7.7 | 31.7
CCCCn1cnc2c(c(-c3ccccc3)c(-c3ccccc3)n2Cc2ccco2)c1=N | -28.3 | x | x | x
O=C(Nc1nc2ccccc2[nH]1)c1cc2ccccc2o1 | -49.6 | -9.3 | -7.4 | 15.8
CCc1cc(C(c2ccncc2)N2CCN(C)CC2)c(NC(=O)c2ccccc2)s1 (stereo not given) | 7.1 | -9.7 | 17.6 | 2.9
OCCNCCCCOc1ccc(F)cc1 | 13.3 | -6.5 | 4.9 | 63.0*
Fc1c(CSC(=S)N2CCOCC2)cccc1CSC(=S)N1CCOCC1 | 3.2 | x | x | x
Oc1cccc(NC(=S)Nc2ccc(SC(F)F)cc2)c1 | 18.9 | 47.8 | 17.4 | 61.5*
O=C1CC(C(=O)N(c2ccccc2)C(C(=O)NC2CCCC2)c2ccncc2)CS1 (stereo not given) | 6.2 | -1.5 | 1.0 | -0.8
Cc1n(CC(O)COC2CCCCC2)c2ccccc2[n+]1C (stereo not given) | -18.1 | -11.5 | 3.5 | -0.3
Cc1ccc(-n2cc(CN3CCC(CO)(Cc4ccccc4)CC3)cn2)cc1 | 21.2 | 19.1 | -14.3 | 80.0*
Cc1ccc(C(=O)N2CCCC(c3ccc(Cl)cc3)=N2)cc1 | 65.1 | 35.2 | -19.2 | 26.5
COc1ccccc1CN(Cc1cc2cc(C)cc(C)c2[nH]c1=O)Cc1nnnn1CC1CCCO1 (stereo not given) | 63.5 | -6.6 | 2.1 | 55.9*
SMILES | CHOP inhibitor | WT yeast gro inh | Arbovirus inh | L major viab
CCOC(=O)c1cn2ccc(C)cc2n1 | -5.9 | -18.4 | 1.0 | -2.7
CCOc1ccc(S(=O)(=O)Nc2nc3ccccc3nc2-n2ccc(=NC(=O)c3ccccc3C)cc2)cc1 | 10.1 | x | x | x
O=C(Cc1ccc(-c2ccccc2)cc1)NCCN1CCOCC1 | 23.3 | -1.6 | -1.1 | 4.0
O=C(CC1CC2CCC1C2)Nc1nc(-c2ccccn2)cs1 (stereo not given) | -140.4 | 73.9* | -15.4 | 100.0*
C=CCNC(=S)Nc1ccc(C)c(S(=O)(=O)N2CCCCC2)c1 | 1.3 | 10.1 | 3.5 | 9.0
Cc1ccc(CNCC(=O)Nc2cccc(S(=O)(=O)NC3=NCCCCC3)c2)cc1 | 12.2 | -5.3 | 5.3 | -1.1
COc1ccc(NC(=S)N2CCC(N(C)CCN3CCOCC3)CC2)cc1Cl | -7.2 | 7.3 | 2.8 | 76.0*
COc1ccccc1C1=NOC(C)(c2sc(-c3ccc(Cl)cc3)nc2C)C1 (stereo not given) | -27.6 | x | x | x
CCOC(=O)C1CCN(Cc2ccc(O)c3ncccc23)CC1 | x | -8.3 | -19.2 | 95.3*
COc1ccc(CCc2nnc(CCC(=O)NCCc3ncccc3C)o2)cc1 | 5.3 | 8.5 | 7.1 | -1.7
CCN(CC)S(=O)(=O)c1cccc(NC(=O)c2ccc(Br)cc2)c1 | 21.2 | 69.9* | -2.9 | -0.7
Cc1ccc2nc(NC(=O)c3ccc4c(c3)OCO4)sc2c1 | 93.2* | 33.3 | -7.0 | 8.2
COc1cccc(NC(=O)C2CCC(CNS(=O)(=O)c3cccs3)CC2)c1 (stereo not given) | -1.1 | 3.8 | -9.9 | 20.1
CCN(CC)S(=O)(=O)c1cccc(NC(=O)COC(=O)c2cc(C)oc2C)c1 | 72.0* | 4.3 | 5.2 | -3.4
COCCCNCCOCCOc1ccc(Cl)cc1C(C)(C)C | 13.6 | 49.0 | -35.0 | 100.1*
Cc1noc(-c2ccc(Cl)cc2)c1C(=O)O/N=C(\N)c1ccc(C(C)(C)C)cc1 | 79.6* | x | x | x
C=CC(C)Sc1nc2c(c(=O)n(C)c(=O)n2C)n1Cc1ccccc1Cl (stereo not given) | 82.8* | 0.1 | -1.0 | 3.9
Cc1ccccc1C(=O)NC(=S)NCCN1CCOCC1 | 17.9 | -0.5 | 2.8 | 82.9*
CC(C)C(=O)NC(=S)Nc1ccc(S(=O)(=O)N2CCN(C)CC2)cc1 | 2.8 | -13.3 | 4.6 | 87.3*
CCOc1cccc(C(=O)NC(=S)Nc2ccc(Cl)cc2C(=O)O)c1 | 20.2 | -3.6 | 11.7 | -4.2
COc1ccccc1Nc1nc(N)nc(CN2CCN(c3ccccc3F)CC2)n1 | 83.3* | 8.5 | -0.8 | 4.2
COc1ccc(Nc2oc(COc3ccc(Cl)cc3)nc2C#N)cc1 | 27.8 | -15.4 | -26.4 | 24.7
Cc1ccc(C(=O)Nc2cccc(C(F)(F)F)c2)cc1Nc1ccccn1 | 32.1 | x | x | x
Cc1nn(-c2ccccc2)c(=S)c2ccccc12 | -14.1 | -12.2 | 3.3 | 71.0*
O=C(COc1ccc(Cl)cc1Cl)NNC(=S)Nc1ccc(F)cc1 | 44.9 | 61.7* | 11.2 | -3.1
SMILES | CHOP inhibitor | WT yeast gro inh | Arbovirus inh | L major viab
Cc1cc(=O)oc(C)c1C(=O)Nc1ccc2nsnc2c1 | x | 94.1* | 5.9 | -7.9
CCOC(=O)c1[nH]c2cc(OC)c(OC)cc2c1NC(=O)c1ccc2c(c1)OCO2 | -1.9 | 2.5 | -3.0 | 5.1
Cc1c(Cl)cccc1NC(=S)N1CCCN(Cc2ccccc2F)C1 | -13.3 | 14.3 | -2.9 | 82.4*
O=C(CN1CCCCC1)Nc1c2c(nc3ccccc13)N(c1ccccc1)CC2 | 86.0* | -12.3 | 13.6 | 2.4
O=C(OCc1csc(Nc2ccccc2)n1)c1ccc(Cl)cc1 | 74.0* | 75.6* | -7.8 | -2.0
CC12CC(NC(=O)N1c1ccc(C(=O)N3CCN(c4ccccn4)CC3)cc1)c1ccccc1O2 (stereo not given) | 3.6 | -1.6 | 0.0 | -7.3
CCOc1ccccc1C1C(C#N)=C(SCC(=O)OC)NC(=O)C1C(=O)OC (stereo not given) | 79.9* | -1.2 | -6.3 | -6.7
